Read-out in test [1]: Interleukin 17A (IL17A), IL17A (gene 3605)
As to the kind of experiment: BSK_BT_xIL17A: BioMAP Diversity Plus: BT Assay for Interleukin 17A (IL17A) Biomarker Activity (AID 2284229). The following applies: primary human B cells with PBMC. A digest of the protocol:
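Secreted IL-17A was the measured endpoint, read by Luminex xMAP multiplex in supernatants of a human B cell/PBMC co-culture harvested 24 h after chemical dosing. Signal increase relative to DMSO defined activity.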

Read-out in test [2]: Tumor necrosis factor (Homo sapiens) (UniProt P01375)
Briefly: BSK_BT_xTNFa: BioMAP Diversity Plus: BT Assay for Tumor necrosis factor alpha (TNF-alpha) Biomarker Activity (AID 2284230). To be noted: primary human B cells with PBMC. A digest of the protocol: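 Read-out: Luminex xMAP quantitation of secreted TNF-alpha from a B cell/PBMC co-culture 24 h after compound addition. Signal analysed relative to DMSO vehicle, positive fitting direction.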

Read-out in test [3]: Vascular cell adhesion molecule 1 (VCAM1), VCAM1 (gene 7412)
As to the kind of experiment: BSK_MyoF_VCAM1: BioMAP Diversity Plus: MyoF Assay for Vascular cell adhesion molecule 1 (VCAM1) Biomarker Activity (AID 2284231). The following applies: primary human lung fibroblasts. The procedure, abridged:
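ELISA read-out of VCAM-1 on human lung fibroblasts 24 h after chemical treatment, with positive-direction curve fitting relative to DMSO controls. Parallel cultures were stained with sulforhodamine B for total protein to flag overt cytotoxicity.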

Read-out in test [4]: Collagen I, COL1A1 (gene 1277)
As to the kind of experiment: BSK_MyoF_CollagenI: BioMAP Diversity Plus: MyoF Assay for Collagen I Biomarker Activity (AID 2284238). The following applies: primary human lung fibroblasts. A digest of the protocol:
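Lung fibroblasts (human primary) dosed, 24 h; Collagen I by ELISA; positive-direction fit vs DMSO control. Parallel SRB total-protein staining (0.1% SRB, 10% TCA fixation, 560 nm) flags overt cytotoxicity.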

Read-out in test [5]: Collagen III, COL3A1 (gene 1281)
Briefly: BSK_MyoF_CollagenIII: BioMAP Diversity Plus: MyoF Assay for Collagen III Biomarker Activity (AID 2284239). To be noted: primary human lung fibroblasts. The procedure, abridged: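 ELISA read-out of collagen III from human lung fibroblasts after 24 h of chemical treatment. The DMSO control served as negative control and baseline, with values fitted in the positive direction.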

Test [6] is described as follows: UKN2_HCS_IMR90_cell_viability: Viability Assessment in the University of Konstanz (UKN) Leist Lab Neural Crest Cell Migration Assay in human induced IMR90 Pluripotent Stem Cells (UKN2) (AID 2284233).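 Also: viability of neural crest cells differentiated from IMR90 iPSC measured by calcein-AM fluorescence imaging.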 A digest of the protocol: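 Neural crest cells derived from IMR90 iPSC migrate into a stopper-free zone for 24 h in EGF/FGF medium, then are exposed to compound for 24 h. Viability assessed by calcein-AM and Hoechst staining with high-content imaging, fitted bidirectionally versus DMSO.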

The nature of test [7]: CCTE_Mundy_HCI_Cortical_NOG_NeuronCount: CCTE's Neurite Outgrowth Assay in rat cortical cells for Neuron Count, Mundy Lab (AID 2284236; active = hit-call score of the fitted dose curve at least 0.9, where 1 is the maximum;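 also: neurons counted by imaging betaIII-tubulin and Hoechst stained cortical cells; cells exposed to compound for about 48 hours before fixation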). The procedure, abridged:
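Read-out: neuron number by high-content imaging of betaIII-tubulin (Alexa Fluor-488) and Hoechst-labelled rat primary cortical cells.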

The nature of test [8]: CCTE_Mundy_HCI_Cortical_NOG_BPCount: CCTE's Neurite Outgrowth Assay in rat cortical cells for Branch Point Count, Mundy Lab (AID 2284237).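 Also: branch points counted about two days after chemical exposure.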 The procedure, abridged: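 Measured 50.33 h after dosing, this morphology endpoint uses rat primary cortical cultures labelled for betaIII-tubulin. Branch points are quantified by high-content imaging, with DMSO as negative control and baseline.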

The nature of test [9]: CCTE_Mundy_HCI_hNP1_Casp3_7: CCTE's Caspase-Glo 3/7 Assay in human neuroprogenitor cells for Apoptosis, Mundy Lab (AID 2284240). The procedure, abridged:
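Luminescent caspase-3/7 readout, 26.5 h post-dose, in human neural progenitor cells from WA09 embryonic stem cells. Cells grew 40–44 h at 37 °C, 5% CO2 before chemical addition. Activity analysed as signal increase over DMSO baseline.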

Records with an inconclusive call do not appear. Some compounds were tested as several samples or in several runs, with calls that do not always agree. Active and inactive are the calls of the source. The calls were made as follows, unless noted: active = hit-call score of the fitted dose curve at least 0.9, where 1 is the maximum; inactive = score below 0.9.

26 compounds from PubChem BioAssay (EPA / NIEHS) can be followed below.

Chain of Tumor necrosis factor (Homo sapiens) (P01375 whole entry, looked up): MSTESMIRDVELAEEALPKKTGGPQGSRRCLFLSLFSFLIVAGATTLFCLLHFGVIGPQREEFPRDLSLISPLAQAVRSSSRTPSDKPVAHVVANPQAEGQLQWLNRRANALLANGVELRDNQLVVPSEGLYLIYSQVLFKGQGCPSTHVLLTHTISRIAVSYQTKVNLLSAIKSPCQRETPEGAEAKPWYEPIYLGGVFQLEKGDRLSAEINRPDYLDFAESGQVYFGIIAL

Turning to `O=C(CCl)NCO`, the result in test [1], in test [2], in test [3], in test [4] and in test [5] was inactive.
On to `Cc1ccccc1OP(=O)(Oc1ccccc1C)Oc1ccccc1C`, for which the AC50 in test [1] is 24.7 µM (active); in test [2] it was 31 µM (active); in test [3], 11.4 µM (active); in test [6], 8.46 µM (active); in [7], 24.1 µM (active); in [8] it was 18 µM (active). Besides, the AC50 in [4] was 9.92 µM (active); in test [5], 10 µM (active); in test [9] it was 10.8 µM (active).
For the compound `C=CC(Cl)CCl` (configuration not stated), the outcome in [1], in test [2] and in [5] was inactive. In addition, the AC50 is 4.05 µM (active) in test [3] and 0.0855 µM (active) in test [4].
With `COCC(=O)N(c1c(C)cccc1C)[C@H](C)C(=O)OC`, the result in [1], in [2], in [3], in test [4] and in test [5] was inactive.
`O=C1C=CC(=O)c2ccccc21`: the AC50 in test [1] was 0.482 µM (active); in [2] it was 0.812 µM (active); in [3], 3.72 µM (active); in test [4] it was 4.3 µM (active); in test [5], 4.13 µM (active).
For the compound `CCOC(=O)CCN(SN(C)C(=O)Oc1cccc2c1OC(C)(C)C2)C(C)C`, the values for the AC50 in test [1], in test [2] and in test [3] were 26.5 µM (active), 36.7 µM (active) and 33.1 µM (active), respectively. The result in [4] and in [5] was inactive.
With `CCOC(=O)CC(=O)CCl`, the AC50 in test [1] is 10.5 µM (active); in [2], 23.4 µM (active). The result in [3], in [4] and in test [5] was inactive.
As to `CCC(C)(C#N)N=NC(C)(C#N)CC` (configuration not stated), the outcome in test [1], in test [2], in test [3], in test [4] and in test [5] was inactive.
Turning to `Nc1ccc(N)cc1`, the result in [1], in test [2], in test [3], in [4] and in [5] was inactive.
With `CCOP(=O)(OCC)SCCSCC`, the outcome in [1], in test [2], in test [3], in [4] and in [5] was inactive.
`Cc1ccc2nc3sc(=O)sc3nc2c1`: the outcome in [1], in [2], in test [4] and in [5] was inactive. In [3], the AC50 was 7.88 µM (active).
Regarding `OC(Cc1ccccc1Cl)(Cn1cncn1)C1(Cl)CC1` (configuration not stated), the outcome in test [1], in test [2], in test [3], in test [4] and in test [5] was inactive.
For `CCCCCCCCCCCCN(C)C`, the outcome in test [1], in test [2], in test [3], in test [4] and in test [5] was inactive.
For `CCCCN(CCCC)C(=S)[S-].CCCCN(CCCC)C(=S)[S-].[Ni+2]`, the result in [1], in [2], in [3], in [4] and in test [5] was inactive.
As to `Nc1c(Oc2ccccc2)cc(O)c2c1C(=O)c1ccccc1C2=O`, the result in [1], in [2], in test [3], in test [4] and in test [5] was inactive.
With `OC(Cc1ccccc1Cl)(Cn1[nH]cnc1=S)C1(Cl)CC1` (configuration not stated), the result in [1], in [2] and in test [7] was inactive. In addition, the AC50 in test [3] was 30.1 µM (active); in test [6] it was 63.1 µM (active); in test [8], 50 µM (active); in test [4] it was 31.4 µM (active); in test [5], 30.5 µM (active); in test [9] it was 91 µM (active).
On to `Cc1cc(Cl)ccc1OC(C)C(=O)O` (configuration not stated), for which the result in test [1], in test [2], in test [3], in [4] and in [5] was inactive.
As to `O=C(O)COc1cc(Cl)c(Cl)cc1Cl`, the result in test [1], in [2], in [3], in test [4] and in test [5] was inactive.
As to `CCOP(=S)(OCC)SCS(=O)(=O)C(C)(C)C`, the outcome in test [1], in test [2], in test [3], in test [4] and in [5] was inactive.
As to `O=[N+]([O-])c1cccc2ccccc12`, the result in test [1], in test [2], in [3], in test [4] and in test [5] was inactive.
Take `CCOP(=O)(OCC)OC(=CCl)c1ccc(Cl)cc1Cl`: the outcome in test [1] and in test [2] was inactive. The figures for the AC50 in test [3], in [4] and in test [5] were 31.2 µM (active), 35.8 µM (active) and 30.7 µM (active), respectively.
On to `CC1(C)[C@H](C(=O)O[C@H](C#N)c2cccc(Oc3ccccc3)c2)[C@@H]1/C=C(\Cl)C(F)(F)F`, for which the AC50 in test [1] was 17.1 µM (active); in test [8], 20.2 µM (active). Also, the outcome in test [1], in [2], in test [3], in test [7], in test [4] and in test [5] was inactive. The result in [9] was inactive.
Turning to `N#CCCC(Br)(C#N)CBr` (configuration not stated), the AC50 is 7.96 µM (active) in test [1]; 11.1 µM (active) in test [2]; 13.9 µM (active) in test [3]; 25.7 µM (active) in test [4]; 24.8 µM (active) in [5].
Take `NC(=O)CCl`: the result in [1], in test [2], in test [3], in test [4] and in [5] was inactive.
As for `Oc1c(Br)cc(Br)cc1Br`, the outcome in test [1], in test [2] and in [5] was inactive. Further, the AC50 in [3] is 15.4 µM (active); in test [4], 29.9 µM (active).
For `CCN(CC)C(=O)C(Cl)=C(C)OP(=O)(OC)OC`, the outcome in [1], in test [2], in [3] and in test [4] was inactive. Besides, the AC50 in test [5] was 0.016 µM (active).

In general, AC50 refers to the midpoint of the concentration-response curve, whichever way the signal moves.
